Assay results as given in PubChem BioAssay (NCATS).
Inconclusive results are not listed. The source made the active and inactive calls. Calls come from the whole dose curve; as a rule, active = well fitted curve in the direction sought with a large enough effect; inconclusive = small, poorly fitted or top-dose-only effect, or another doubt; inactive = no such curve, though single readings can be large; an effect the other way counts as inactive or inconclusive.

Columns and labels:
[1] = qHTS of pediatric cancer cell lines to identify multiple opportunities for drug repurposing: Primary screen for TC32 cells (AID 1347089); note: nearly all actives have a fitted effect of over 60% in size
Method in brief: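 In the primary qHTS, MIPE compounds were tested at 11 concentrations (0.78 nM to 46 µM) and NPC compounds at 8 (0.59 nM to 46 µM) on TC32 cells for 48 h. CellTiter-Glo luminescence gave viability.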

[2] = qHTS of pediatric cancer cell lines to identify multiple opportunities for drug repurposing: Primary screen for SJ-GBM2 cells (AID 1347091)
Method in brief: (§1)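 Cell viability, CellTiter-Glo luminescence; 500-1,000 cells/well, 8- or 11-point titration, 48 h compound exposure at 37 degrees C, 5% CO2. Controls: DMSO neutral, bortezomib 2.3 µM final as positive.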

[3] = qHTS of pediatric cancer cell lines to identify multiple opportunities for drug repurposing: Primary screen for A673 cells (AID 1347092); note: nearly all actives have a fitted effect of over 45% in size
Method in brief: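 48 h compound exposure, A673, 500-1,000 cells/well, 37 degrees C/5% CO2. MIPE: 11-point, 0.78 nM-46 µM; NPC: 8-point, 0.59 nM-46 µM (final). Readout CellTiter-Glo luminescence after 15 min RT.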

[4] = qHTS of pediatric cancer cell lines to identify multiple opportunities for drug repurposing: Primary screen for SK-N-MC cells (AID 1347093)
Method in brief: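 Metabolically active cells were quantified by ATP-dependent luminescence (CellTiter-Glo, 15 min at room temperature) following 48 h treatment. Cells had been plated at 500-1,000 per well and settled for 5 h beforehand.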

[5] = qHTS of pediatric cancer cell lines to identify multiple opportunities for drug repurposing: Primary screen for BT-37 cells (AID 1347094)
Method in brief: (§2)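 ATP-based luminescence (CellTiter-Glo) quantifies viability after a 48-hour exposure. Compounds are dosed across 8 or 11 final concentrations; DMSO and 2.3 µM bortezomib serve as controls.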

[6] = qHTS of pediatric cancer cell lines to identify multiple opportunities for drug repurposing: Primary screen for NB-EBc1 cells (AID 1347095)
Method in brief: as §2

[7] = qHTS of pediatric cancer cell lines to identify multiple opportunities for drug repurposing: Primary screen for Saos-2 cells (AID 1347097); note: nearly all actives have a fitted effect of over 40% in size
Method in brief: as §2

[8] = qHTS of pediatric cancer cell lines to identify multiple opportunities for drug repurposing: Primary screen for NB1643 cells (AID 1347099); note: nearly all actives have a fitted effect of over 50% in size
Method in brief: as §2

[9] = qHTS of pediatric cancer cell lines to identify multiple opportunities for drug repurposing: Primary screen for LAN-5 cells (AID 1347100)
Method in brief: (§3)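 Cells (500-1,000/well) rested 5 h, then received compounds for 48 h; metabolically active cells were measured by CellTiter-Glo luminescence. Final concentrations spanned up to 46 µM (MIPE, 11-point) or 0.59 nM-46 µM (NPC, 8-point) in primary screens, 11-point in follow-ups.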

[10] = qHTS of pediatric cancer cell lines to identify multiple opportunities for drug repurposing: Primary screen for Rh18 cells (AID 1347102); note: nearly all actives have a fitted effect of over 65% in size
Method in brief: as §3

[11] = qHTS of pediatric cancer cell lines to identify multiple opportunities for drug repurposing: Primary screen for OHS-50 cells (AID 1347103); note: nearly all actives have a fitted effect of over 40% in size
Method in brief: as §3

[12] = qHTS of pediatric cancer cell lines to identify multiple opportunities for drug repurposing: Primary screen for RD cells (AID 1347104); note: nearly all actives have a fitted effect of over 55% in size
Method in brief: as §2

[13] = qHTS of pediatric cancer cell lines to identify multiple opportunities for drug repurposing: Primary screen for MG 63 (6-TG R) cells (AID 1347105); note: nearly all actives have a fitted effect of over 50% in size
Method in brief: as §2

[14] = qHTS of pediatric cancer cell lines to identify multiple opportunities for drug repurposing: Primary screen for DAOY cells (AID 1347090); note: nearly all actives have a fitted effect of over 55% in size
Method in brief: as §1

[15] = qHTS of pediatric cancer cell lines to identify multiple opportunities for drug repurposing: Primary screen for SK-N-SH cells (AID 1347098); note: nearly all actives have a fitted effect of over 65% in size
Method in brief: as §3

[16] = qHTS of pediatric cancer cell lines to identify multiple opportunities for drug repurposing: Primary screen for U-2 OS cells (AID 1347096); note: nearly all actives have a fitted effect of over 50% in size
Method in brief: as §3

[17] = qHTS of pediatric cancer cell lines to identify multiple opportunities for drug repurposing: Primary screen for BT-12 cells (AID 1347101); note: nearly all actives have a fitted effect of over 25% in size
Method in brief: as §3
Potency is the fitted concentration of half-maximal effect.

SMILES | Potency [1] | Potency [2] | Potency [3] | Potency [4] | Potency [5] | Potency [6] | Potency [7] | Potency [8] | Potency [9] | Potency [10] | Potency [11] | Potency [12] | Potency [13] | Potency [14] | Potency [15] | Potency [16] | Potency [17]
CN(C)C1CCN(C(=O)c2ccc(NC(=O)Nc3nc(N4CCOCC4)nc(N4CCOCC4)n3)cc2)CC1 | 0.0658 µM (active) | 0.105 µM (active) | 0.0118 µM (active) | 0.0166 µM (active) | 0.0273 µM (active) | 1.32 µM (active) | 0.166 µM (active) | 0.372 µM (active) | 0.187 µM (active) | 0.0526 µM (active) | 0.0217 µM (active) | 0.0662 µM (active) | 0.0935 µM (active) |  |  |  | 
CN1CCN(CCOc2cc(OC3CCOCC3)c3c(Nc4c(Cl)ccc5c4OCO5)ncnc3c2)CC1 | inactive |  | 11.8 µM (active) | 11.8 µM (active) | 7.69 µM (active) |  |  |  |  |  | 17.2 µM (active) | 20.9 µM (active) |  | 18.7 µM (active) | 13.6 µM (active) |  | 
COc1ccc(C2CC(c3ccccc3)=NN2c2ccc(S(N)(=O)=O)cc2)cc1 (stereo not drawn) | inactive |  |  | 18.7 µM (active) | 12.2 µM (active) |  | 16.6 µM (active) |  |  | inactive |  |  |  | inactive | inactive | inactive | 21.7 µM (active)
O=C(O)c1ccccc1C(=O)Nc1ccc(-c2ccccc2)cc1 | inactive |  | inactive | inactive | inactive | inactive | inactive | inactive | inactive | inactive | inactive | inactive | inactive | inactive |  | inactive | inactive
NC(=O)c1cccc(-c2cc(Nc3ccc(OC(F)(F)F)cc3)ncn2)c1 | inactive | inactive |  | inactive | inactive | inactive |  | inactive |  | inactive |  | inactive | inactive |  | inactive | inactive | 
CO[C@H]1C[C@@H]2CC[C@@H](C)[C@@](O)(O2)C(=O)C(=O)N2CCCC[C@@H]2C(=O)O[C@H]([C@H](C)C[C@@H]2CC[C@H](OCCO)[C@H](OC)C2)CC(=O)[C@H](C)C=C(C)[C@@H](O)[C@@H](OC)C(=O)[C@H](C)C[C@H](C)C=CC=CC=C1C | 3.3 µM (active) |  |  |  | 10.9 µM (active) |  | 3.32 µM (active) | inactive |  |  | 6.11 µM (active) |  | inactive | inactive |  |  | 
C=C1C(=O)[C@@]23C(CC[C@@H]1[C@H]2O)[C@@]12CO[C@]3(O)[C@@H](O)[C@@H]1C(C)(C)CC[C@@H]2O (stereo partly drawn) | 16.5 µM (active) |  | 3.72 µM (active) | 1.66 µM (active) | 27.3 µM (active) | 2.09 µM (active) | 4.69 µM (active) | 1.48 µM (active) | 1.66 µM (active) | 9.35 µM (active) | 9.68 µM (active) | 9.35 µM (active) | 4.69 µM (active) | 2.35 µM (active) | 15.2 µM (active) | 14.8 µM (active) | 3.43 µM (active)
COc1cccc2c1CCCC2CCCN1CCN(C2CCCCC2)CC1 (stereo not drawn) | inactive |  | inactive | 18.7 µM (active) |  |  |  |  | 26.4 µM (active) |  | 19.3 µM (active) | 26.4 µM (active) | inactive | inactive |  | inactive | 24.3 µM (active)
O=C1Nc2ccc(Cl)cc2C(C#CC2CC2)(C(F)(F)F)O1 (stereo not drawn) | inactive |  |  | 13.2 µM (active) |  | inactive | 20.9 µM (active) | 23.5 µM (active) |  | inactive | 21.7 µM (active) | 41.8 µM (active) |  | 29.6 µM (active) |  |  | 
CC(C)(C)c1cc(C(=O)O)c(NC(=O)Nc2ccc3[nH]ncc3c2)s1 | inactive | inactive | inactive | 23.5 µM (active) | inactive | inactive |  |  | inactive | inactive | inactive |  | inactive |  | inactive | inactive | inactive
O=c1[nH]cnc2c1ncn2[C@H]1CC[C@@H](CO)O1 | inactive |  | 29.6 µM (active) | 9.35 µM (active) | inactive | inactive | inactive |  | inactive | inactive | inactive | inactive | inactive | inactive |  | inactive | inactive
CC(=O)Oc1cc2c(s1)CCN(C(C(=O)C1CC1)c1ccccc1F)C2 (stereo not drawn) | inactive |  | 1.48 µM (active) | 1.32 µM (active) | 1.09 µM (active) | 3.72 µM (active) |  |  |  |  | 1.37 µM (active) | inactive |  | 1.48 µM (active) |  |  | 3.06 µM (active)
Cc1c(O)cccc1C(=O)N[C@@H](CSc1ccccc1)[C@H](O)CN1C[C@H]2CCCC[C@@H]2C[C@@H]1C(=O)NC(C)(C)C | inactive | 18.7 µM (active) | 23.5 µM (active) | 16.6 µM (active) |  |  | 26.4 µM (active) |  |  | 18.7 µM (active) | 24.3 µM (active) | 26.4 µM (active) | 18.7 µM (active) |  |  |  | 
